Inconclusive results are not listed. Calls of active or inactive are those of the source. Unless noted, calls follow the shape of the dose curve; as a rule, active = well fitted curve in the direction sought with a large enough effect; inconclusive = small, poorly fitted or top-dose-only effect, or another doubt; inactive = no such curve, though single readings can be large; an effect the other way counts as inactive or inconclusive.
How the values were obtained:
[1] = qHTS for Inhibitors of Cell Surface uPA Generation: Validation Assay (AID 493164)
In short: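 RAW 264.7 cells (4000/well) were plated overnight, then exposed for 18 h at 37 C, 5% CO2 to compounds in a 7-point 1:5 titration (2.45 nM–38.3 uM final). Intracellular ATP was read by ATP-Lite luminescence.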

[2] = biological target: Galactokinase (Homo sapiens) (UniProt P51570); assay: qHTS Validation Assay for Inhibitors of Human Galactokinase (GALK) (AID 493189)
Galactokinase (Homo sapiens), sequence (P51570 whole entry, looked up): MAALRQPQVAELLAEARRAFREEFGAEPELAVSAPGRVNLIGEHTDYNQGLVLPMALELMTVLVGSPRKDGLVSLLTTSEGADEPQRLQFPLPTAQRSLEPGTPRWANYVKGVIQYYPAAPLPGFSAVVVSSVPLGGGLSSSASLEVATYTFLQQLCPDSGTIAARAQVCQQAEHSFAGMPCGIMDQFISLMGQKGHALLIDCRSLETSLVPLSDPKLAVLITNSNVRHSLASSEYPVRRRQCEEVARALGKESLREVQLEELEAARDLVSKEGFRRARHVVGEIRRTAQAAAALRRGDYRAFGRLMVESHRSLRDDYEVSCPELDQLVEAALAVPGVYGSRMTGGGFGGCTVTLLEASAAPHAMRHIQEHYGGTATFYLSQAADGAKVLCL
In short: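 5 nM GALK / 100 uM galactose / 35 uM ATP, 20 mM HEPES pH8.0, 5 mM MgCl2, 60 mM NaCl, 1 mM DTT, 0.01% BSA (final). RT 1 h; Kinase-Glo Plus luminescence.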

[3] = Validation screen for small molecules that induce DNA re-replication in SW480 colon adenocarcinoma cells (AID 504364)
In short: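 250 cells/well; compound pinned in; 48 hr, 37 C, 5% CO2; Hoechst added, 40 min; nuclear fluorescence imaged, 405 ex / 500-530 em; re-replication scored as increase in high-intensity nuclei.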

[4] = biological target: Peptidyl-prolyl cis-trans isomerase NIMA-interacting 1 (Homo sapiens) (UniProt Q13526); assay: qHTS Validation Assay to Find Inhibitors of Pin1 (AID 504536; active = well fitted inhibition curve with a large enough effect in the polarisation, with a control signal flat, not every such curve was filed as active; the % refers to the polarisation)
Peptidyl-prolyl cis-trans isomerase NIMA-interacting 1 (Homo sapiens), sequence (Q13526 whole entry, looked up): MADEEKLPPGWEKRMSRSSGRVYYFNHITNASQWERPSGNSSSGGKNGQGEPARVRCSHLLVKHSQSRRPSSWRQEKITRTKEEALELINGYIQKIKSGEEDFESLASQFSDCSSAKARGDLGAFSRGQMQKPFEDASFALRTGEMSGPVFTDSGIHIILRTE
In short: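 Fluorescence polarization competition: compounds (titration) displace HiFluor-488-labeled Pin1-1b peptide from Pin1 (0.3 uM final) in pH 7.5 HEPES buffer with DTT, 10 min at room temperature; %Activity normalized to no-enzyme wells, curves fitted.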

[5] = biological target: Phosphoglycerate kinase, glycosomal (Trypanosoma brucei brucei) (UniProt P07378); assay: qHTS Validation Assay to Find Inhibitors of Phosphoglycerate Kinase (AID 504547)
Phosphoglycerate kinase, glycosomal (Trypanosoma brucei brucei), sequence (P07378 whole entry, looked up): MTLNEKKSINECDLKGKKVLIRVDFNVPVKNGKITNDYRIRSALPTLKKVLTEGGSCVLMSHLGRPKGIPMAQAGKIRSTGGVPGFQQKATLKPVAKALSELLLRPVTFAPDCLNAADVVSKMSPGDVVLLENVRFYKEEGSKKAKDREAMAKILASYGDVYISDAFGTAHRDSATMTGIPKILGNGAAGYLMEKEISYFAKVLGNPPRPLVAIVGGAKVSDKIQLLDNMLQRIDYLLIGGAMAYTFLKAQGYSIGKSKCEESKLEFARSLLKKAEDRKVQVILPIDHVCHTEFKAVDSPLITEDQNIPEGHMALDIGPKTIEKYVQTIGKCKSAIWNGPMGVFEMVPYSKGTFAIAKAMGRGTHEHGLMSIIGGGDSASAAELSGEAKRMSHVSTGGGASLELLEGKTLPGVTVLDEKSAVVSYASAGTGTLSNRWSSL
In short: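 Inhibition of the enzyme is judged by a Kinase-Glo Plus luminescent signal following a one-hour incubation at room temperature. Because 1,3-BPG is unstable, it is made in situ by GAPDH at 100nM final; no-PGK wells define the baseline.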

[6] = biological target: phosphoglycerate mutase (Leishmania major) (UniProt Q4Q090); assay: qHTS Validation Assay to Find Inhibitors of Phosphoglycerate Mutase (AID 504548); conditions: Potency: inhibition qHTS;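 also: end-point luminescence from Kinase-GloPlus after the PGAM reaction; series mostly up to about 58 µM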
phosphoglycerate mutase (Leishmania major), sequence (Q4Q090 1-553): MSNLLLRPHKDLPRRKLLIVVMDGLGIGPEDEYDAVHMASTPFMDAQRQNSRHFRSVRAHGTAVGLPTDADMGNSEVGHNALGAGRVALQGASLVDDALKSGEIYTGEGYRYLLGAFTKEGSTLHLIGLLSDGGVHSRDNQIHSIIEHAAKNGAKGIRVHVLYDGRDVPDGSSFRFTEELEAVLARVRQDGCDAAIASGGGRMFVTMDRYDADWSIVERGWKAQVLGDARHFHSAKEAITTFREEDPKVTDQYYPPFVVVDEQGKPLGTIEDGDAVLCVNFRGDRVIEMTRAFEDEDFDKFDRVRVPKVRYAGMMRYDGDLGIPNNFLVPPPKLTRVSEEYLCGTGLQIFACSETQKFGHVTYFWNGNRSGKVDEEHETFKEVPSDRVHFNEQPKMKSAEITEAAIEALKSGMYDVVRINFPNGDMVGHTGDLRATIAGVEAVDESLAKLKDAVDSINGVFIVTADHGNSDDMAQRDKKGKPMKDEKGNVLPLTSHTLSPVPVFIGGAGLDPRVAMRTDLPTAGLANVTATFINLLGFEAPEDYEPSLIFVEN
In short: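 Inhibition of L. major PGAM was assessed by Kinase-GloPlus luminescence following a 45-minute room-temperature reaction with enzyme at 1.25nM final.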

[7] = biological target: Ubiquitin carboxyl-terminal hydrolase 1 (Homo sapiens) (UniProt O94782); assay: Inhibitors of USP1/UAF1: Pilot qHTS (AID 504865);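 also: rhodamine fluorescence freed from ubiquitin-rhodamine substrate followed over time; top concentration of the series differs between compounds; nearly all actives have a fitted effect of over 35% in size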
Ubiquitin carboxyl-terminal hydrolase 1 (Homo sapiens), sequence (O94782 whole entry, looked up): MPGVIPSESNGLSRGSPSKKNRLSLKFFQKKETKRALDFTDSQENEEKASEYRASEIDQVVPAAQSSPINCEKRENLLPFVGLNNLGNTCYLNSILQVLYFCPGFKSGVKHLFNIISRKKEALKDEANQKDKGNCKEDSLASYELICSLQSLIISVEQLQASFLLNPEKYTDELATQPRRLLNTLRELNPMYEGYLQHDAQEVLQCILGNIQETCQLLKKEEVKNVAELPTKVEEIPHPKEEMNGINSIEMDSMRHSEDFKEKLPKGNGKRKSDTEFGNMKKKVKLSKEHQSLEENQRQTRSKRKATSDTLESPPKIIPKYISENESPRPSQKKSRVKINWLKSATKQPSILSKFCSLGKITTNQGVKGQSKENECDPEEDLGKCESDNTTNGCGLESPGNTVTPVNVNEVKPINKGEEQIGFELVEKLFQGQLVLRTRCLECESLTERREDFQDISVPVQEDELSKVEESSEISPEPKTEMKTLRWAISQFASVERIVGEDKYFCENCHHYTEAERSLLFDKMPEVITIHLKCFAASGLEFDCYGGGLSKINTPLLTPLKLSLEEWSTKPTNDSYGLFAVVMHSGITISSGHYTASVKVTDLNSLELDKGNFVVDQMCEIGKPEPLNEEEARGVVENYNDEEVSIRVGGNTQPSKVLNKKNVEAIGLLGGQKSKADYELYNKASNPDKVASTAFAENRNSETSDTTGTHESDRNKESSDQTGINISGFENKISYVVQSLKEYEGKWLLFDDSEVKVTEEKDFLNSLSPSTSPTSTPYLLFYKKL
In short: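 In 50mM HEPES pH 7.8 containing 0.5mM EDTA, 1mM TCEP, 0.1 mg/ml BSA and 0.01% Tween-20, 1nM USP1/UAF1 is exposed to compound for 15 min, then Ub-Rho (150nM final) is added and fluorescence is read over time.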

[8] = qHTS for Inhibitors of ATXN expression: Validation of Cytotoxic Assay (AID 588349)
In short: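 Read-out: ATP-based luminescence (CellTiter Glo) reflecting viability of HEK293 cells after 72 hr incubation at 37 degrees C with a concentration series of each compound.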

[9] = qHTS for Inhibitors of ATXN expression: Validation (AID 588378); also: nearly all actives have a fitted effect of over 75% in size; also: potency is read from the fitted curve at half-maximal effect
In short: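 Compounds were pinned onto attached HEK293 cells carrying an ATXN2-firefly luciferase construct and incubated 24 hrs at 37 degrees C. Each well then received a fluorescent viability reagent followed by luciferase substrate for end-point luminescence.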

[10] = Nrf2 qHTS screen for inhibitors: Validation (AID 493153; active = well fitted inhibition curve with a large enough effect in the main read-out, with a control signal flat, not every such curve was filed as active); conditions: Potency: luciferase luminescence; viability change: measured here: cytotoxicity max response
In short: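 Luminescence from an ARE-firefly luciferase reporter in A549 cells gives Nrf2 inhibition; an earlier CellTiter-Fluor fluorescent read flags cytotoxicity. Cells in 5% FBS OPTI-MEM received compound dilution series for 18-24 h at 37°C.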

[11] = biological target: DNA dC->dU-editing enzyme APOBEC-3G (Homo sapiens) (UniProt Q9HC16); assay: qHTS for inhibitors of Vif-A3G interactions: Validation (AID 588379)
DNA dC->dU-editing enzyme APOBEC-3G (Homo sapiens), sequence (Q9HC16 whole entry, looked up): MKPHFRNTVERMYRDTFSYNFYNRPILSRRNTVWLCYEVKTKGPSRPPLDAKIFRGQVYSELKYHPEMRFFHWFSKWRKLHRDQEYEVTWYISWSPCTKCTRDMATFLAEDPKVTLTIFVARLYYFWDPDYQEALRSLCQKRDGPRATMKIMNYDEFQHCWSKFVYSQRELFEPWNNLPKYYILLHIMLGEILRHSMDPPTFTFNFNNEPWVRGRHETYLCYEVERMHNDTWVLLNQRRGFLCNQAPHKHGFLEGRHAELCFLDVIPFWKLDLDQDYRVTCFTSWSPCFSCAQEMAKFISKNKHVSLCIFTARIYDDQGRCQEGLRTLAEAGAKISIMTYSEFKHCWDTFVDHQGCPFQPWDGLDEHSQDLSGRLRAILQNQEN
In short: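 HeLa cells stably expressing Vif and A3G-eYFP, 700 cells/well, incubated overnight at 37 deg C, then exposed to compound overnight at 37 deg C. Inhibition of Vif-mediated degradation read as increased yellow fluorescence (Ex 488/Em 500-530) by laser-scanning cytometry.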

O=c1[nH]c2cc(Cl)ccc2c(O)c1-c1ccc(Oc2ccccc2)cc1
inactive: outcome [1] | Potency [2] | Potency [3] | Potency [4] | Potency [5] | Potency [6] | Potency [7] | Potency [8] | Potency [9]

CCCCCCCCCCCCCCCCCCOC[C@H](COP(=O)([O-])OCC[N+](C)(C)C)OC
inactive: outcome [1] | Potency [2] | Potency [3] | Potency [4] | Potency [5] | Potency [6] | Potency [7] | Potency [9]

C=C(C)C1CC=C(C(=O)O)CC1 (centres undefined)
inactive: outcome [1] | Potency [2] | Potency [3] | Potency [4] | Potency [5] | Potency [9]

Nc1nc2[nH]c(=O)cnc2c(=O)[nH]1
inactive: outcome [1] | Potency [2] | Potency [3] | Potency [4] | Potency [5] | Potency [6] | Potency [7] | Potency [8] | Potency [9]

Cc1nc2n(c(=O)c1CCN1CCC(c3noc4cc(F)ccc34)CC1)CCCC2O (centres undefined)
inactive: Potency [10] | Potency [4] | Potency [5] | Potency [7]
3.12%: viability change [10]

Cc1cccc(C(=O)NCN2CCN(c3ccccc3C#N)CC2)c1
inactive: outcome [1] | Potency [2] | Potency [3] | Potency [4] | Potency [5] | Potency [6] | Potency [7] | Potency [8] | Potency [9] | Potency [11]

C[C@@]1(C2CCCC2)Cc2cc(OCC(=O)O)c(Cl)c(Cl)c2C1=O
inactive: outcome [1] | Potency [2] | Potency [3] | Potency [4] | Potency [5] | Potency [6] | Potency [7] | Potency [8] | Potency [9]

CC1CNCCN1S(=O)(=O)c1cccc2cnccc12 (centres undefined)
inactive: outcome [1] | Potency [2] | Potency [3] | Potency [4] | Potency [5] | Potency [6] | Potency [7]
active: Potency [9] 22.4 µM

CCCCCC(O)CCCC(=O)O (centres undefined)
inactive: outcome [1] | Potency [2] | Potency [3] | Potency [4] | Potency [5] | Potency [6] | Potency [7] | Potency [8] | Potency [9]

O=C(O)c1ccccc1Nc1cccc(OCc2ccc3ccccc3n2)c1
inactive: outcome [1] | Potency [2] | Potency [3] | Potency [4] | Potency [6] | Potency [8] | Potency [9] | Potency [11]

Nc1nc2ccc(Cl)cc2c2nc(-c3ccco3)nn12
inactive: outcome [1] | Potency [2] | Potency [3] | Potency [4] | Potency [5] | Potency [7] | Potency [8] | Potency [9]

Clc1nccc2c1ccc1ccccc12
inactive: outcome [1] | Potency [2] | Potency [3] | Potency [4] | Potency [5] | Potency [6] | Potency [7] | Potency [9]

O=c1cc(-c2ccccc2F)[nH]c2cc3c(cc12)OCO3
inactive: outcome [1] | Potency [4] | Potency [5] | Potency [7]

COc1ccc(-c2cc3ncc(C)n3c(Nc3ncccc3C(N)=O)n2)cc1OC
inactive: outcome [1] | Potency [4] | Potency [5] | Potency [6] | Potency [7]

c1ccc(C(NCCNC(c2ccccc2)c2ccccc2)c2ccccc2)cc1
inactive: outcome [1] | Potency [4] | Potency [5] | Potency [6]

CNCCc1cnc(CCC(c2ccccc2)c2ccccc2)[nH]1
inactive: outcome [1] | Potency [4] | Potency [5] | Potency [7]

O=c1[nH]c(=S)[nH]c(-c2ccccc2)c1Cc1c(O)ccc2ccccc12
inactive: Potency [4] | Potency [5] | Potency [6] | Potency [8] | Potency [9]
